Measurements from ChEMBL document CHEMBL3988442, “University of Dundee, Small-Polar-MMV Screening Library” (2021).
About 13,000 (27%) of roughly 48,000 compounds showed an effect of 50% or more. The list shows a part of the results.

What follows are compounds tested on Wolbachia pipientis (assay: Anti-Wolbachia Cell-Based Screen). Settings: 5 µM.
Type: functional
Parameters: scale not given: in the data most compounds retested in dose-response had high values

Compound | Percent Effect [%]
COc1cc(/C=C/c2ncc(C(=O)O)s2)cc(OC)c1 | 4.44
COCc1nnc(-c2cccc(C(=O)N(C(C)C)C3CCC3)c2)o1 | 24.51
CSCCCNC(=O)c1coc(Cn2cnc3ccccc32)n1 | 7.588
Cc1nc2c(cc1C(=O)O)CCN(CC1CC1)CC2.O=C(O)C(F)(F)F.O=C(O)C(F)(F)F | -6.324
CCn1cnnc1CNC(=O)N1CCN(CCc2ccccc2)CC1 | 119.3
CC(C)Cc1ncc2c(n1)CN(C(=O)c1ccc(Cn3ccnc3)o1)C2 | -18.35
CO[C@@H]1CN(C)S(=O)(=O)[C@@]12CCN(Cc1ccccc1)C2 | 116.7
CCCn1cc(C(=O)NC(C)c2c(C)nn(CC)c2C)c(C)n1 (stereo unspecified) | 107.4
CCc1nc(CN2CCCC(Nc3ncnc4ccsc34)C2)no1 (stereo unspecified) | 25.2
Cn1nc2c(cc1=O)CN(CCc1nc3ccccc3c(=O)[nH]1)CC2 | 5.907
FC(F)(F)c1ccccc1CCC1CCCN(Cc2cscn2)C1 (stereo unspecified) | 15.59
COc1ccccc1N1CC(NC(=O)Cn2cc(C(C)C)nn2)CC1=O (stereo unspecified) | 82.88
O=C(CN1CCCS1(=O)=O)Nc1ccc(OC2CCCC2)c(Cl)c1 | -10.49
CO[C@@H]1CC[C@H]2[C@H]1OCCN2S(=O)(=O)C1CC1 | 111.8
CCSc1nnc(N2CCN(c3ccccc3)CC2)s1 | -16.68
CCn1ccnc1C1CCN(Cc2cccc(C)n2)CC1 | -3.832
CC(=O)N1CCC(N2CCOC[C@H]2c2nc(-c3cccnc3)c[nH]2)CC1 | 31.59
Cc1cc(-c2ccccc2C(=O)O)nc(C2CCCCN2C)n1 (stereo unspecified) | 97.78
CC(NC(=O)NCC(C)(C)O)c1ccc(-c2cncnc2)cc1 (stereo unspecified) | -6.963
O=C(CCC(F)(F)F)NCC1CCCS1 (stereo unspecified) | -25.1
Cc1cn([C@@H]2CC3(CCNCC3)OC[C@@]2(C)O)c(=O)[nH]c1=O | 120.3
COc1ccccc1C(=O)N1CCN(C(=O)CCCc2cn[nH]c2)CC1 | 9.231
CC/N=c1\nc(NCC)nc2n1C(O)(Nc1cccc(C)c1C)CS2 (stereo unspecified) | 97.63
COCC(C)NC(=O)CN1CCC2(CC1)OCCO2 (stereo unspecified) | -2.993

Compound | Percent Effect [%]
CCN(CC)S(=O)(=O)N1CCC(c2nccn2Cc2ccccn2)CC1 | 1.2
CCOc1nnc(CN2CCC(N(C)Cc3noc(C)n3)C2)s1 (stereo unspecified) | 5.667
O=C(N[C@@H]1CN(Cc2cccc3[nH]ccc23)C[C@H]1O)c1cscn1 | 113.8
COCC(=O)N1CCN(C(C)C(=O)NC(C)C)CC1 (stereo unspecified) | 2.538
CC(=O)c1cc(C(=O)NC2(c3ccccc3)CCC2)n(C)c1 | -2.692
O=C(CCNCc1cccc(O)c1)N1CCc2sccc2C1 | 2.464
CCNc1ccnc(N2CCCC(CCOC)(C(=O)O)C2)n1 (stereo unspecified) | -0.7265
CNC(=O)c1ccc(=O)n(Cc2csc(N(C)C(C)=O)n2)c1 | 1.068
c1ccc2c(c1)OCCC2NCc1ccc(N2CCOCC2)cc1 (stereo unspecified) | 6.608
CN(C)C(=O)N1CCC2(CC1)COCCN(c1ncccn1)C2 | 89.78
CNC(=O)C(C)S(=O)(=O)Cc1csc(-c2cccs2)n1 (stereo unspecified) | -15.96
NC(=O)CN1CC2(CCC1=O)CCN(Cc1cc(F)ccc1Cl)CC2 | 6.267
CC(C)(C)c1ncc2c(n1)CN(C(=O)c1ccncc1)C2 | 6.547
COc1c(CNC(C)C(=O)NC2CCCC2)c(C)nn1C (stereo unspecified) | 6.635
Cc1cc(NCc2cc3n(n2)CCCN(C(=O)N(C)C)C3)ncn1 | -7.228
CN1CCN(c2cc(NC(=O)c3cnccn3)ncn2)CC1 | -2.529
CC(C)CC(=O)N1CC(=O)c2sc(NCCc3ccccc3)nc2C1 | 112.3
Cc1cc(C(F)(F)F)nc(CNC(=O)CCn2cccn2)n1 | 103.4
CC(=O)N1CCC(N[C@@H]2CO[C@H](CNC(=O)c3cccs3)[C@H]2O)CC1 | 1.318
NC(=O)C1CCN(CC(=O)N2CCCC2c2ccsc2)CC1 (stereo unspecified) | -14.97
O=C(CNC(=O)Nc1c(F)cccc1Oc1ccccc1)NC1CC1 | -0.6876
CN(C[C@@H]1CCC[C@@H]2CN(c3ncccn3)C[C@@H]21)C1CC1.O=C(O)C(F)(F)F | 9.93
O=C(O)C(F)(F)F.c1cnc(N2CCO[C@H]3[C@H](OCC4CC4)CC[C@@H]32)nc1 | 118.2
O=C(O)C(c1ccc2c(c1)OCO2)N1CCC(C(=O)N2CCCC2)CC1 (stereo unspecified) | 0.296

Compound | Percent Effect [%]
CCSCCNc1nc2c(s1)c(C)nn2C | 7.108
CN(CC1CCN(CCO)CC1)CC(O)c1ccc(F)cc1 (stereo unspecified) | 8.04
Cc1ncc2c(n1)CN(CC(=O)Nc1nncs1)CC2 | 10.92
CC1CCC(NS(=O)(=O)CC(=O)NC(C2CC2)C2CC2)CC1 (stereo unspecified) | 99.55
CCc1nc(CNc2ccc(C(=O)N3CCSCC3)cc2C)no1 | 92.2
COCCC(=O)N1CCC(c2ncncc2-c2ccnc(N)c2)C1 (stereo unspecified) | 107.7
Cc1nc(CN2CCN(Cc3nccn3C)CC2)no1 | 1.161
Cc1ncsc1C(=O)NCCOc1ncc(Cl)cc1Cl | 21.09
CCn1ccnc1CN(C)C1CCCN(CCc2ccccc2)C1 (stereo unspecified) | 17.47
CC(NC(=O)c1ccoc1)C(=O)N(C)Cc1ccc(O)cc1 (stereo unspecified) | -3.093
COc1c(CNCC(O)c2cccc(F)c2)c(C)nn1C (stereo unspecified) | 102.4
Cc1ccc(C(=O)N2CCC3(CCCN(c4ncc(F)cn4)C3)C2)cn1.O=C(O)C(F)(F)F (stereo unspecified) | 104
COCCc1noc(C2CCN(S(=O)(=O)c3cccs3)CC2)n1 | -5.417
CN(C)[C@@H]1CN(Cc2cccnc2)C[C@H]1c1cn(C)c2ccccc12.Cl | 79.34
COc1ccc2nnc(CCCC(=O)NCc3cccn3C)n2n1 | 11.78
CC(C)c1cn(CC(=O)NC2CC(=O)N(CCc3ccccc3)C2)nn1 (stereo unspecified) | 94.88
CC(C)(C)c1n[nH]c(C2CN(Cc3ncc[nH]3)CCO2)n1 (stereo unspecified) | -4.416
COC(=O)C(C)CN(C)S(=O)(=O)c1c(Br)cc2[nH]c(=O)oc2c1Cl (stereo unspecified) | 24.19
Cc1ncc(CN2CCN(c3ccc4nncn4n3)C(C)C2)s1 (stereo unspecified) | 100.4
CC(c1ncc(C(C)(C)C)o1)N1CCN(Cc2ccncc2)CC1 (stereo unspecified) | -8.967
CN(C)c1ccc(NC(=O)CN2CCS(=O)(=O)CC2)cn1 | 10.44
Cc1cc(C(=O)N(C)S(C)(=O)=O)ccc1F | -1.159
CC(C)(C)NC(=O)CN1CCCN(Cc2ccc(C#N)cc2)CC1 | 13.98
NC(=O)C(NCc1ccc(Cl)s1)c1ccccc1 (stereo unspecified) | -5.898

Compound | Percent Effect [%]
O=C(O)C(F)(F)F.O=C(O)C(F)(F)F.c1csc(CN2CCC3(CC2)CCN(CC2CC2)CC3)n1 | 12.33
Cc1nccc(N2CCCC2CCNS(C)(=O)=O)n1 (stereo unspecified) | 105.7
CCn1c(CN(C)C)nnc1C1CCN(c2ccnc(C)c2)CC1 | -12.28
Cn1c(C(N)=O)cc2c1CN(C(=O)C1CCCN(C3CCCC3)C1)CC2 (stereo unspecified) | -3.385
OCC1CCCCN1CCCNCc1cc(O)c2cc(F)ccc2n1 (stereo unspecified) | 13.42
COc1ccccc1CCNC(=O)CNC1CCc2nc(C)nn2C1 (stereo unspecified) | -4.852
O=C1NCCCCC1Sc1nnc(C2CC2)n1C1CC1 (stereo unspecified) | -22.11
Cc1cc(C(F)(F)F)nc(CNC(=O)CCCN2CCCCC2)n1 | -0.7363
COc1ccc(CN(CC2CCCO2)c2nc3c(s2)c(C)nn3C)cc1 (stereo unspecified) | -25.43
COc1ccc2c(c1)nc1n2[C@@H](CNC(=O)c2cccnc2)COC1 | -6.986
COCc1noc(CCNc2nc(CC3CC3)nc3c2CCNCC3)n1 | -2.883
CN(CC(=O)N1CCCC(n2ccnc2)C1)c1cnccn1 (stereo unspecified) | -4.389
CN1C(=O)C(C)(C)COc2cc(NS(=O)(=O)c3ccccc3)ccc21 | 19.53
COCCn1c2c(ccc1=O)CC(N)CC2 (stereo unspecified) | -4.933
CN(CCCc1n[nH]c(N)c1C#N)C(=O)NC1CC1 | 0.449
CCOC1CCN(C(=O)NCCN(C)C(=O)OC(C)(C)C)CC1 | 7.411
O=C(O)C1(n2cccn2)CCN(c2nc(-c3ccccc3)no2)CC1 | -0.7442
O=C(c1ccco1)N1CCc2onc(CN3CCCC3)c2C1 | -15.89
CS(=O)(=O)N1CCOC2(CCN(c3nccs3)CC2)c2ccccc21 | -2.369
COC1COC2(CCN(C(=O)c3ncccn3)CC2)C1 (stereo unspecified) | -17.92
O=C(c1csnn1)N1CCc2[nH]nc(COc3cccc(Cl)c3)c2C1 | 7.373
Cc1cccc2c1nc(COCC(=O)O)n2-c1ccsc1 | 2.323
O=C(Cn1ccnc1)N1C[C@@H]2CC[C@H](Oc3cccc(F)c3)[C@@H]2C1 | 109
COc1ccc(OC)c(C2CCN(C(=O)C3CCS(=O)(=O)CC3)C2)c1 (stereo unspecified) | -1.419
